Assay [1] deals with T1, Aspartate--tRNA(Asp/Asn) ligase (Mycobacterium tuberculosis (strain ATCC 25618 / H37Rv)) (UniProt P9WFW3).
T1 sequence (whole entry): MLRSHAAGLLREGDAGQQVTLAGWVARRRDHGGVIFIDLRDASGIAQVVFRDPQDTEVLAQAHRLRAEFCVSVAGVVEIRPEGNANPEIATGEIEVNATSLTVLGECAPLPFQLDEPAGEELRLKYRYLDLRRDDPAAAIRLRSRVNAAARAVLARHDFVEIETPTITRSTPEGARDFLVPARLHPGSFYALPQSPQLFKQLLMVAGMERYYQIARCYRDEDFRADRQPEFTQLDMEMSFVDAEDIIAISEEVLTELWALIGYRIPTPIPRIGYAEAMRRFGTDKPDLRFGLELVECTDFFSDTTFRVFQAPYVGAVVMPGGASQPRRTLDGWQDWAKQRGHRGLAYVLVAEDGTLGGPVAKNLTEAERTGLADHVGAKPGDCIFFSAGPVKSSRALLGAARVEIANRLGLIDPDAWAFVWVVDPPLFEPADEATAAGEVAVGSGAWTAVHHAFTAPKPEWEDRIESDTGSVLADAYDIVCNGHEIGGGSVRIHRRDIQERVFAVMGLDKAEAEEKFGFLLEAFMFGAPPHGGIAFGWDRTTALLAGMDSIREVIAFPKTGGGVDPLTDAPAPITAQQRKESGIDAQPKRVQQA
The assay can be described thus: Assay for Asp RNA synthetase-1 from Mycobacterium tuberculosis. In kind it is functional. Also noted: scale not given: direction of the effect not stated beside the values. Conditions: 30 µM.

Assay [2] has as its target Shiga toxin 2 (Escherichia coli O157:H7) (UniProt P09385+P09386). Briefly: E. coli 0.157:H7 Shiga Toxin SOP - stx2 screening assay. It is filed as functional. Also noted: scale not given: direction of the effect not stated beside the values. The following applies: 30 µM.

For `COc1ccc(NC(=O)CCc2c(C)nc3cc(O)nn3c2C)cn1`, the figures for the Percent Effect in assay [1] and in assay [2] were -0.607% and -81.2%, respectively.

In the case of `Cc1ccc(CN2CCc3ncnc(C4CC4)c3CC2)s1`, the Percent Effect in assay [1] was 9.9%; in assay [2] it was -8.76%.

Turning to `CSCC[C@H](NC(=O)Cn1ccc2c(Cl)cccc21)C(=O)O`, the Percent Effect is -3.22% in assay [1] and -22% in assay [2].

As for `COCCn1ccc(=O)c(OCC(=O)Nc2cccc(C(C)=O)c2)c1C`, the Percent Effect in assay [1] is -4.27%; in assay [2], -43.8%.

Take `COc1ccc2c(c1)C1(CCN(Cc3ccoc3)CC1)N(C)CC2`: the Percent Effect was 0.685% in assay [1] and -9.8% in assay [2].

Regarding `CC(C)n1ccnc1C1CCN(Cc2ccc(Cl)c(F)c2)CC1`, the figures for the Percent Effect in assay [1] and in assay [2] were 9.45% and -39.8%, respectively.

Take `Nc1nc(CN2CCOC(Cn3cncn3)C2)nc2ccccc12` (stereo unspecified): the Percent Effect in assay [1] was -1.84%; in assay [2], 5.62%.

For the compound `CN1CCOC(CNCCc2ccccn2)C1` (stereo unspecified), the Percent Effect was -3.97% in assay [1] and -10.7% in assay [2].

`OC(COc1ccccc1)CN1CCC(c2ccn[nH]2)CC1` (stereo unspecified): the values for the Percent Effect in assay [1] and in assay [2] were -0.6% and -7.22%, respectively.

For the compound `COc1ccc(NC(=O)NCC(O)c2ccc(F)cc2F)c(OC)c1` (stereo unspecified), the Percent Effect in assay [1] was 1.18%; in assay [2], -4.16%.

Regarding `Cn1nccc1C1CCN(CC(O)c2cccc(F)c2)CC1` (stereo unspecified), the Percent Effect was -1.6% in assay [1] and -15.8% in assay [2].

With `CC(C)c1nccn1-c1cccc(C2CCCN2S(=O)(=O)N(C)C)n1` (stereo unspecified), the results for the Percent Effect in assay [1] and in assay [2] were 8.78% and 0.999%, respectively.

Take `COCCc1noc(CN2CCCCC2Cn2nc(C)cc2C)n1` (stereo unspecified): the Percent Effect is -0.417% in assay [1] and 1.32% in assay [2].

As to `CC(=O)NCc1ccc(C(=O)N2CCCCC2Cn2cccn2)o1` (stereo unspecified), the Percent Effect in assay [1] is 0.175%; in assay [2], -2.7%.

`Cc1cccc(C(=O)N2CCCCC2c2ccc(CN(C)C)cc2)n1` (stereo unspecified): the Percent Effect in assay [1] is -2.28%; in assay [2], 13.7%.

As to `c1ccc(Oc2cc(CNCC3CNc4ccnn4C3)ccn2)cc1` (stereo unspecified), the results for the Percent Effect in assay [1] and in assay [2] were -8.46% and -36.5%, respectively.

In the case of `Cc1occc1C(=O)N1CCCC2(CCN(CCN3CCCC3)C2=O)C1` (stereo unspecified), the Percent Effect was 1.84% in assay [1] and -29.2% in assay [2].

For `CC(C)(O)CN1CCN(C(=O)c2cc(Cl)cc3cccnc23)CC1`, the figures for the Percent Effect in assay [1] and in assay [2] were -3.59% and -18%, respectively.

Turning to `COCC1CC2(CCN(C(=O)c3cc(C)oc3C)CC2)CN1C(C)C` (stereo unspecified), the Percent Effect is -2.27% in assay [1] and -25.7% in assay [2].

Regarding `Cc1noc(C)c1CN1CC[C@H]2OCC[C@@H](C(=O)NCC3CC3)[C@@H]2C1`, the Percent Effect in assay [1] was -1.49%; in assay [2], -13.8%.

As for `Cc1ccc(-c2nc(CN3CCc4c(ncn4C)C3)cs2)o1`, the Percent Effect in assay [1] is -4.21%; in assay [2] it was 0.313%.

Take `CC(C)COC(C)C(=O)NCc1ccc(N(C)C)cc1` (stereo unspecified): the results for the Percent Effect in assay [1] and in assay [2] were 5.65% and -8.68%, respectively.

In the case of `CC(C)N(C)Cc1cn2c(n1)CN(C(=O)Cc1ccsc1)CC2`, the Percent Effect in assay [1] is 2.92%; in assay [2], -5.19%.

Turning to `CCOC(=O)C1CCN(Cc2csc(C(C)(C)C)n2)CC1`, the values for the Percent Effect in assay [1] and in assay [2] were -9.34% and -1.05%, respectively.

As to `Cc1nc(CN2CCOC(CN(C)c3cccnn3)C2)cs1` (stereo unspecified), the Percent Effect in assay [1] was -1.09%; in assay [2] it was 7.32%.

For `CN(Cc1ccsc1)C(=O)CN1CCCC1Cn1cccn1` (stereo unspecified), the Percent Effect in assay [1] is 2.25%; in assay [2], -9.42%.

Regarding `COc1ccc(CN(Cc2cncn2C)CC2CCCO2)c(OC)c1` (stereo unspecified), the Percent Effect in assay [1] worked out at 7.91%; in assay [2], 11.4%.

On to `Cc1cc(CNC2CCCN(c3cccnn3)C2)no1` (stereo unspecified), for which the Percent Effect in assay [1] was 6.9%; in assay [2] it was -69.6%.

For the compound `O=C(c1ccc2c(c1)OCO2)N1CCC[C@]2(C[C@H](OCC3CC3)CO2)C1`, the Percent Effect in assay [1] is 1.07%; in assay [2] it was 5.01%.

For the compound `COCCn1cc2c(n1)C(CNCc1ccco1)OCC2` (stereo unspecified), the Percent Effect is 3% in assay [1] and -35.6% in assay [2].

Turning to `CNC(=O)c1cc2c(nc1NCC(C)C)CCN(S(=O)(=O)C1CC1)CC2`, the Percent Effect in assay [1] was -2.58%; in assay [2], 1.28%.

On to `CS(=O)(=O)Cc1ccc(CNC(=O)c2cccnc2O)cc1`, for which the Percent Effect in assay [1] was -6.68%; in assay [2] it was -14.2%.

Take `Cc1cnccc1CN1C[C@@H](O)[C@H](Oc2cccc(F)c2)C1`: the Percent Effect in assay [1] was -1.59%; in assay [2] it was -1.74%.

For `Cc1cnn(CC2CCCN2C(=O)Cc2n[nH]c3ccccc23)c1` (stereo unspecified), the Percent Effect is -2.71% in assay [1] and 12.2% in assay [2].

With `COCCNC(=O)c1sc(Nc2ccc(Cl)cn2)nc1C`, the Percent Effect in assay [1] is -1.92%; in assay [2], -31.4%.

Consider `Cc1n[nH]c(C)c1NC(=O)CN1CCc2c(nc(C3CC3)n2C)C1`, for which the Percent Effect in assay [1] is 4.55%; in assay [2], -6.27%.

Consider `Cc1cc(C)n(C2CCCN(C(=O)CCNS(C)(=O)=O)C2)n1` (stereo unspecified), for which the figures for the Percent Effect in assay [1] and in assay [2] were -0.16% and -20%, respectively.

With `CC(=O)NCc1ccc(C(=O)N2CCCC2c2cnn(C)c2)o1` (stereo unspecified), the results for the Percent Effect in assay [1] and in assay [2] were 1.21% and 21.1%, respectively.

As to `c1csc(-c2nc(CN3CCCC3Cn3cncn3)co2)c1` (stereo unspecified), the results for the Percent Effect in assay [1] and in assay [2] were 3.68% and -0.336%, respectively.

`Cc1nc(C)n(CC2CCCN(Cc3nc(C)c(C)o3)C2)n1` (stereo unspecified): the values for the Percent Effect in assay [1] and in assay [2] were 7.92% and 5.16%, respectively.

For the compound `Cc1cc(C)n(CC2CN(Cc3nc(-c4ccco4)no3)CCO2)n1` (stereo unspecified), the Percent Effect in assay [1] is 1.64%; in assay [2] it was -16.4%.

Turning to `COc1cccc(CN2CCC(c3nccn3C(C)C)CC2)c1`, the Percent Effect in assay [1] was 1.9%; in assay [2] it was -26.4%.

As to `O=C(N[C@@H]1CN(c2ncccn2)C[C@@H]2CCCO[C@@H]21)c1cnccn1`, the Percent Effect in assay [1] was 4.51%; in assay [2] it was -15.4%.

The record behind these values is ChEMBL document CHEMBL3988442, “University of Dundee, Small-Polar-MMV Screening Library” (2021).
